# Results as given in the OligoGym collection.
# Target: RYR2
# Assay: pooled miR-30 sensor sort-seq; sequence = guide strand
# Conditions: shRNA
# Further: reference of the scale not given here.
row,Sequence,sensor-assay potency score (higher = more potent)
1,TTTTATTGTAGAATTTTCGGAA,-0.252
2,TAGTACATAGTGAACTGCGATG,-0.997
3,TTCATTATTATCCATCACCGAA,-1.08
4,TTTAGTAGCTTCTTTGTCTTTG,0.401
5,TTCACTTGAACTTCTCGTGGGG,0.903
6,TATGCTATGATTTTCTTCCAGA,-0.61
7,TTCAGTGTGAACATCATGGTGT,0.656
8,TTGCAGTCCACAACCAGCCAAA,-1.35
9,TAAATCACTGTTTCCATCCAGA,0.11
10,TTTTGTACTCGGTTCCACCTGA,0.606

# Target: S100A11
# Assay: as above
# Conditions: shRNA
row,Sequence,sensor-assay potency score (higher = more potent)
1,TTCTGGTTCTTTGTGAAGGCAG,-0.487
2,ATCTAGCTGACCATCACTGTTG,-0.625
3,AAGCTTAGGAACTCTGTCTTGG,0.352
4,ATCCTTTCCAGCATACTTCTGG,-0.568
5,AATTCTGAGAAATCTAGCTGAC,-0.15
6,AAATTCTGAGAAATCTAGCTGA,0.4
7,TTGTGAAGGCAGCTAGTTCTGT,-0.251
8,TATAACCATCCTTTCCAGCATA,-1.17
9,TCCAGTTTCTTCATCATGCGGT,-0.21
10,AGTGTAGTTATAACCATCCTTT,-1.48
11,TAGTTCTGTATTCATGAAGCTT,-0.971

# Target: S100A4
# Assay: as above
# Conditions: shRNA
row,Sequence,sensor-assay potency score (higher = more potent)
1,TGAGCTTGAACTTGTCACCCTC,0.664
2,TGACTTGTTGAGCTTGAACTTG,-1.01
3,TTTATTGAACTTGCTCAGCATC,-1.33
4,TTGAACTTGTCACCCTCTTTGC,-0.681
5,TTGCTCAGCATCAAGCACGTGT,-0.253
6,TTACACATCATGGCGATGCAGG,-0.526
7,TTGTTGAGCTTGAACTTGTCAC,-0.424
8,TTCGTTACACATCATGGCGATG,-1.19
9,TAGTTCTGACTTGTTGAGCTTG,-0.701
10,TTGAGCTTGAACTTGTCACCCT,0.789
11,TACTCTTGGAAGTCCACCTCGT,0.392
12,TCAGCTTCTGGAAAGCAGCTTC,0.395

# Target: S100P
# Assay: as above
# Conditions: shRNA
row,Sequence,sensor-assay potency score (higher = more potent)
1,TAATCAGAGGTACATGAGCAGG,-1.43
2,TACTTGTGACAGGCAGACGTGA,-0.639
3,TGGTAGCTCCTTCTCCATCAGC,-1.75
4,TTGAGCAATTTATCCACGGCAT,-0.537
5,AAGACGTCTATGATCATGCCCA,0.0811
6,GAACTCACTGAAGTCCACCTGG,-0.698
7,TTGGTCAGGGTCTGCGTGCTGC,-0.458
